Source: PubChem BioAssay (Tox21)
Several values for one entry are separate records, joined by “and”; a condition that tells them apart may be missing. Identical values can stand only once. Records with an inconclusive call do not appear. A call without a number means that no potency is given here. The source holds several records for some structures; these can differ, active in one and inactive in another. Activity calls are given as the source filed them. Unless noted, the call rests on the fitted dose curve; in most records, active means well fitted curve in the direction sought with a large enough effect in the repeat runs; inconclusive means weak or mixed curves; inactive means no such curve, though single readings can be large; an effect the other way counts as inactive or inconclusive.

Key:
[1] = Caspase-3/7 induction in CHO-K1 cells by small molecules, qHTS cell viability counter screen (AID 1346979); further: nearly all actives have a fitted effect of over 35% in size
Method in brief: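 Seeding: 1,500 CHO-K1 cells/well. Rest: 5hr, 37C. Treatment: compounds in DMSO, 16hr. Read: CellTiter-Fluor, 1hr, fluorescence.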

[2] = Caspase-3/7 induction in CHO-K1 cells by small molecules, qHTS assay (AID 1346980); further: nearly all actives have a fitted effect of over 15% in size
Method in brief: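 Wild-type CHO-K1 cells exposed to compounds for 17hr at 37 C, 5% CO2. Caspase-3/7 activity then measured by Caspase-Glo 3/7 luminescence after 30min at room temperature.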

[3] = Caspase-3/7 induction in HepG2 cells by small molecules, qHTS cell viability counter screen (AID 1346981); further: series mostly up to about 92 µM; nearly all actives have a fitted effect of over 30% in size
Method in brief: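 Counter screen for cytotoxicity: HepG2 exposed 16 hr to compounds, then CellTiter-Fluor viability signal (fluorescence, 1 hr reagent incubation).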

[4] = target: Nuclear receptor subfamily 1 group I member 2 (Homo sapiens) (UniProt O75469); assay: Human pregnane X receptor (PXR) small molecule agonists, qHTS assay (AID 1346982); further: nearly all actives have a fitted effect of over 35% in size; further: potency means the concentration at half of the fitted maximal effect
Nuclear receptor subfamily 1 group I member 2 (Homo sapiens), sequence (O75469 whole entry, looked up): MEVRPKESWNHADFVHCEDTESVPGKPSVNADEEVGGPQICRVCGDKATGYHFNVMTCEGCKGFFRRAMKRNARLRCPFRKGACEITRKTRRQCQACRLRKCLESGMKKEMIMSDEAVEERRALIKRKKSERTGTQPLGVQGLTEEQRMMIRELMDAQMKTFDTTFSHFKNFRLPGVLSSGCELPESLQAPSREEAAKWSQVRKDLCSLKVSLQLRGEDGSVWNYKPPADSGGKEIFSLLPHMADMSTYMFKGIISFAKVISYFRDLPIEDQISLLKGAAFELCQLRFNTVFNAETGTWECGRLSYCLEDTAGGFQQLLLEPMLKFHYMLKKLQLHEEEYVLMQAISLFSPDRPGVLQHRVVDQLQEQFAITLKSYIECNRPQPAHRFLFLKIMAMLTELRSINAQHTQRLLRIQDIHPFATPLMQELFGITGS
Method in brief: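 Luminescence (ONE-Glo, 30 min RT) after 24 hr compound exposure of PXR-Luc HepG2 cells; cells rested 5 hr post-plating in 5% charcoal-stripped FBS medium.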

[5] = target: Nuclear receptor subfamily 1 group I member 2 (Homo sapiens) (UniProt O75469); assay: CYP3A4 induction through human pregnane X receptor (PXR) by small molecules, qHTS assay (AID 1346984); further: nearly all actives have a fitted effect of over 40% in size
Method in brief: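 DPX-2 reporter cells; 24h cpd, 37C; Luciferin-IPA 3uM final x3h; One-Glo 30 min RT; lumi read.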

[6] = target: Acetylcholinesterase (Homo sapiens) (UniProt P22303); assay: Acetylcholinesterase (AChE) small molecule antagonists: colormetric cell-based qHTS assay (AID 1347395; calls by dose curve; further: nearly all actives have a fitted effect of over 30% in size; further: potency means the concentration at half of the fitted maximal effect)
Acetylcholinesterase (Homo sapiens), sequence (P22303 whole entry, looked up): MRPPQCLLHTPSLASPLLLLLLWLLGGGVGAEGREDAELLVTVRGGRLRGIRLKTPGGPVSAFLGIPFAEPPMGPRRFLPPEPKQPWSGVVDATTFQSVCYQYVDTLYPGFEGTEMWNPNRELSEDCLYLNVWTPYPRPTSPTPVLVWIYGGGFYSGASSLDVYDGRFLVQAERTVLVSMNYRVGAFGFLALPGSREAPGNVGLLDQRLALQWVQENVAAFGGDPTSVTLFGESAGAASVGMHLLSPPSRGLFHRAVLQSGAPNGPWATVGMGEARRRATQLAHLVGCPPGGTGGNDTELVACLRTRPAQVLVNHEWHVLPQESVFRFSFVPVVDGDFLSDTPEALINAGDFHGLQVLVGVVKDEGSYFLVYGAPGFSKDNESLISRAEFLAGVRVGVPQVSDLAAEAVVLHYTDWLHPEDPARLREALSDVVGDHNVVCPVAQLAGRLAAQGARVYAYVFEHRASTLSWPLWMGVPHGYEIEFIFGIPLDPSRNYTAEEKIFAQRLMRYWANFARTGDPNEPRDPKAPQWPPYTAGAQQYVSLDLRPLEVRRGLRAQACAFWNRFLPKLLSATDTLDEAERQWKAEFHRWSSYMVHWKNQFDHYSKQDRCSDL
Method in brief: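 Quantitative HTS in attached SH-SY5Y cells: 30 min compound exposure, then 90 min with acetylthiocholine and DTNB at 37 C; colour from thiocholine reports AChE activity.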

[7] = target: Acetylcholinesterase (Homo sapiens) (UniProt P22303); assay: Acetylcholinesterase (AChE) small molecule antagonists: fluorescence cell-based qHTS assay (AID 1347398; calls by dose curve; further: nearly all actives have a fitted effect of over 50% in size; further: potency means the concentration at half of the fitted maximal effect); conditions: Potency: AChE activity
Method in brief: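 SH-SY5Y cells (2000/well), attached overnight, incubated with compound 30 min at 37 C. Acetylthiocholine plus Thiolite Green then added for 40 min at room temperature. Thiocholine fluorescence (Ex/Em 490/520 nm) reports cellular AChE activity.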

[8] = target: Acetylcholinesterase (Homo sapiens) (UniProt P22303); assay: Acetylcholinesterase (AChE) small molecule antagonists: enzyme-based qHTS assay with human liver microsomes (AID 1347399; calls by dose curve; further: nearly all actives have a fitted effect of over 60% in size; further: potency means the concentration at half of the fitted maximal effect); conditions: Potency: qHTS inhibition
Method in brief: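 Recombinant human AChE (50 mU/mL in the enzyme mix) and human liver microsomes (0.25 mg/mL final) were preincubated with compound and NADPH (0.25 mg/mL final) for 30 min at 37 C. Acetylthiocholine/DTNB was then added; thiocholine was read colorimetrically after 10 min at room temperature.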

[9] = target: Cytochrome P450 2D6 (Homo sapiens) (UniProt P10635); assay: Cytochrome P450 Family 2 Subfamily D Member 6 (CYP2D6) small molecule antagonists: luciferase reporter qHTS assay (AID 1671196); further: nearly all actives have a fitted effect of over 50% in size; further: potency means the concentration at half of the fitted maximal effect
Cytochrome P450 2D6 (Homo sapiens), sequence (P10635 whole entry, looked up): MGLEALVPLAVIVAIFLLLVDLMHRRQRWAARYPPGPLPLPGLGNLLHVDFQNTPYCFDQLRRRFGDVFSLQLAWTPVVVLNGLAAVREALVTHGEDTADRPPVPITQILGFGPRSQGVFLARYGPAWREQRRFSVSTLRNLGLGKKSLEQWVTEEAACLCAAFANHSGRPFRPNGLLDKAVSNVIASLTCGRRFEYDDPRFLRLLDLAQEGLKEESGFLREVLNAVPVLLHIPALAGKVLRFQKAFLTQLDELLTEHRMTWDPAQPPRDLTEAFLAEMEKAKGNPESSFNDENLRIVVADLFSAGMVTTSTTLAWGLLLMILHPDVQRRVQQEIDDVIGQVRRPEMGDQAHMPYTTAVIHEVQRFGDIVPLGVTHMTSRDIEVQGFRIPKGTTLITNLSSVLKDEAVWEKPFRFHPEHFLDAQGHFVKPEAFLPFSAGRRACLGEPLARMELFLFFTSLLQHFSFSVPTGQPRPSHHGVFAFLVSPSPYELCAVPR
Method in brief: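 Inhibition of CYP2D6 was gauged by loss of luminescence, since light produced tracks the luciferin generated from a proluciferin substrate. A 10 min room-temperature preincubation preceded 1 h NADPH-supported turnover.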

[10] = target: Cytochrome P450 2C19 (Homo sapiens) (UniProt P33261); assay: Cytochrome P450 Family 2 Subfamily C Member 19 (CYP2C19) small molecule antagonists: luciferase reporter qHTS assay (AID 1671197); further: nearly all actives have a fitted effect of over 65% in size; further: potency means the concentration at half of the fitted maximal effect
Method in brief: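 P450-Glo CYP2C19 system: enzyme-substrate mix with compound 10 min at room temperature, then NADPH regeneration solution, 1 h at 37C. Proluciferin-to-luciferin conversion detected by luminescence after 20 min with detection reagent; ketoconazole as positive control.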

[11] = target: Cytochrome P450 2C9 (Homo sapiens) (UniProt P11712); assay: Cytochrome P450 Family 2 Subfamily C Member 9 (CYP2C9) small molecule antagonists: luciferase reporter qHTS assay (AID 1671198); further: nearly all actives have a fitted effect of over 50% in size; further: potency means the concentration at half of the fitted maximal effect
Cytochrome P450 2C9 (Homo sapiens), sequence (P11712 whole entry, looked up): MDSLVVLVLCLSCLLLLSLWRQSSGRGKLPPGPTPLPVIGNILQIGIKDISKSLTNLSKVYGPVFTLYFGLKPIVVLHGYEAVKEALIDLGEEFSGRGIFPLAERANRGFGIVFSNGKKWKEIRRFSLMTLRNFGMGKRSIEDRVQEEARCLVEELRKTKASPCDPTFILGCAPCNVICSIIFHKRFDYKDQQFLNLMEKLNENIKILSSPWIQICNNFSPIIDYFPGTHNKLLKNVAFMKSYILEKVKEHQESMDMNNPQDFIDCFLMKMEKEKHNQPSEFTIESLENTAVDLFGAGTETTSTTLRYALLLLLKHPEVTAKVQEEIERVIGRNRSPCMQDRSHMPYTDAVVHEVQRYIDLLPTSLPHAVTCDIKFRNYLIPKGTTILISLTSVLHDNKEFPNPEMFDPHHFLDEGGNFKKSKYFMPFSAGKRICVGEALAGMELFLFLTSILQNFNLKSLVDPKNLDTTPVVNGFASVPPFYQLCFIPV
Method in brief: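 P450-Glo proluciferin substrate with CYP2C9 enzyme; 10 min RT preincubation, then NADPH regeneration 1 h at 37C; luciferin detection reagent 20 min RT, luminescence in relative luminescence units.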

[12] = target: Voltage-gated inwardly rectifying potassium channel KCNH2 (Homo sapiens) (UniProt Q12809); assay: Human Ether-a-go-go-Related Gene (hERG) channel small molecule antagonists: fluorescence cell-based qHTS assay (AID 1671200); further: nearly all actives have a fitted effect of over 50% in size; further: potency means the concentration at half of the fitted maximal effect
Voltage-gated inwardly rectifying potassium channel KCNH2 (Homo sapiens), sequence (Q12809 whole entry, looked up): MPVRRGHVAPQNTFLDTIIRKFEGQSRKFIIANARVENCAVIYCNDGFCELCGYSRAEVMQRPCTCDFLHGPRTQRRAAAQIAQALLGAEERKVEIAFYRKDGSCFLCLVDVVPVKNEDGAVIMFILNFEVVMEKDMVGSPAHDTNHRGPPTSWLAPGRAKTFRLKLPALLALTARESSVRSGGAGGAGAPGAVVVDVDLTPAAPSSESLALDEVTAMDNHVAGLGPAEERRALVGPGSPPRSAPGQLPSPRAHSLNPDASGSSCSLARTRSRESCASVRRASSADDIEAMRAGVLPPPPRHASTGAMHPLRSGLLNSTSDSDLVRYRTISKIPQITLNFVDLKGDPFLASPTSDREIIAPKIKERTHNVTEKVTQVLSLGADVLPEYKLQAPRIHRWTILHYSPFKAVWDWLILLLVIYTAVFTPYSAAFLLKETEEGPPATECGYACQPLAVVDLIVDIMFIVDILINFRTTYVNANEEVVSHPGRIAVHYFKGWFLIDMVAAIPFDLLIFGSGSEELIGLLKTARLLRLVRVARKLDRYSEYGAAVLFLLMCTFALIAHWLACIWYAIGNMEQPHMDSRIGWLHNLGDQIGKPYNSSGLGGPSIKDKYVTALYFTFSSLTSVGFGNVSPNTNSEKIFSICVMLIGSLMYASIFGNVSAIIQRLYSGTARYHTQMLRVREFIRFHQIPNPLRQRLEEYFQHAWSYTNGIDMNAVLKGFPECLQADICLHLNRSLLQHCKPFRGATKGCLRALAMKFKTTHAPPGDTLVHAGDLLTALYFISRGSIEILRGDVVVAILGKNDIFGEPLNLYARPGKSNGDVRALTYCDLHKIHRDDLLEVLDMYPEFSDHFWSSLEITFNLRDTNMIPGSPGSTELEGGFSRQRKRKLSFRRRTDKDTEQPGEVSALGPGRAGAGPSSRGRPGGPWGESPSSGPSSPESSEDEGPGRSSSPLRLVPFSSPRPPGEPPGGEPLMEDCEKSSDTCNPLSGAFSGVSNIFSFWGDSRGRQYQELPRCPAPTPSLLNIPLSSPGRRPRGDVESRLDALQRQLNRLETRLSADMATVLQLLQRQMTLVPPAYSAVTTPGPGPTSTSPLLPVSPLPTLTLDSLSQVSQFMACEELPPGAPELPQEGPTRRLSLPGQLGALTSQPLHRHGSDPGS
Method in brief: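 First, 1000 cells per well are seeded and cultured overnight at 37 C. Next, FluxOR II dye is loaded for 1 h at room temperature, protected from light. After 10 more minutes, stimulus is added and fluorescence is read.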

[13] = target: Cytochrome P450 3A4 (Homo sapiens) (UniProt P08684); assay: Cytochrome P450 Family 3 Subfamily A Member 4 (CYP3A4) small molecule antagonists: luciferase reporter qHTS assay (AID 1671201)
Cytochrome P450 3A4 (Homo sapiens), sequence (P08684 whole entry, looked up): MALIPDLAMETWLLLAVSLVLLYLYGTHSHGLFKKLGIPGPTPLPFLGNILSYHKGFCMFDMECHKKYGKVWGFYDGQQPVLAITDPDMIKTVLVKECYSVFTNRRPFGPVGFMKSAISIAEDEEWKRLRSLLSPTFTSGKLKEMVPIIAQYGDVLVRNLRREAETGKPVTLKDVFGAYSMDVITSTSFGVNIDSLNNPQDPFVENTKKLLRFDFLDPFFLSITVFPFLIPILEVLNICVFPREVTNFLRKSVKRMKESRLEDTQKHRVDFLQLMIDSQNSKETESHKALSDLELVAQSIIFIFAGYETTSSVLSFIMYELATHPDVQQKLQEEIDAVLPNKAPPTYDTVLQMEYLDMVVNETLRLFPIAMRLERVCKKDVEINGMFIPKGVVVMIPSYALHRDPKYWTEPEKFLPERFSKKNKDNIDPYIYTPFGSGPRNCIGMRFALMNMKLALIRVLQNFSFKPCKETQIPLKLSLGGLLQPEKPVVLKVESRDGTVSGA
Method in brief: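 Enzyme and proluciferin substrate are mixed with test chemicals for 10 min, then NADPH regeneration system drives turnover for 1 h at room temperature. A detection reagent halts the reaction; luminescence after 20 min gives relative activity.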

[14] = target: Nuclear receptor subfamily 1 group I member 2 (Rattus norvegicus) (UniProt Q9R1A7); assay: Rat pregnane X receptor (rPXR) activation by small molecules, qHTS assay (AID 1346983); conditions: rPXR luciferase reporter cells, One-Glo luminescence, 24 h; stronger effect = higher value; further: nearly all actives have a fitted effect of over 20% in size
Nuclear receptor subfamily 1 group I member 2 (Rattus norvegicus), sequence (Q9R1A7 whole entry, looked up): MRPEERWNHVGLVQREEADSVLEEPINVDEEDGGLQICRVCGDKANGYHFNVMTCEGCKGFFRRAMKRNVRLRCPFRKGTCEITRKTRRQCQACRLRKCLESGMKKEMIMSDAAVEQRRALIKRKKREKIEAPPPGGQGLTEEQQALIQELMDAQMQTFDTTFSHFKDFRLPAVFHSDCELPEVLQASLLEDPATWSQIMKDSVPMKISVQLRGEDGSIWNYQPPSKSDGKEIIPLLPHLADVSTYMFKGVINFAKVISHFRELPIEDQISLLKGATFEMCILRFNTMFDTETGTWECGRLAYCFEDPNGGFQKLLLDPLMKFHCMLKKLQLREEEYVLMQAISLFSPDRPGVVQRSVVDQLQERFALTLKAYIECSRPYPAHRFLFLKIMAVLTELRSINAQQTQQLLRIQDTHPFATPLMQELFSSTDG
Method in brief: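 Cell-based rPXR activation assay: rPXR cells, 2,000 per well, rested 5hr at 37 C, then exposed to compounds in DMSO for 24 hr at 37 C. Luciferase activity read by One-Glo luminescence after 30 min at room temperature.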

[15] = target: Cytochrome P450 1A2 (Homo sapiens) (UniProt P05177); assay: Cytochrome P450 Family 1 Subfamily A Member 2 (CYP1A2) small molecule antagonists: luciferase reporter qHTS assay (AID 1671199); further: nearly all actives have a fitted effect of over 50% in size; further: potency means the concentration at half of the fitted maximal effect
Cytochrome P450 1A2 (Homo sapiens), sequence (P05177 whole entry, looked up): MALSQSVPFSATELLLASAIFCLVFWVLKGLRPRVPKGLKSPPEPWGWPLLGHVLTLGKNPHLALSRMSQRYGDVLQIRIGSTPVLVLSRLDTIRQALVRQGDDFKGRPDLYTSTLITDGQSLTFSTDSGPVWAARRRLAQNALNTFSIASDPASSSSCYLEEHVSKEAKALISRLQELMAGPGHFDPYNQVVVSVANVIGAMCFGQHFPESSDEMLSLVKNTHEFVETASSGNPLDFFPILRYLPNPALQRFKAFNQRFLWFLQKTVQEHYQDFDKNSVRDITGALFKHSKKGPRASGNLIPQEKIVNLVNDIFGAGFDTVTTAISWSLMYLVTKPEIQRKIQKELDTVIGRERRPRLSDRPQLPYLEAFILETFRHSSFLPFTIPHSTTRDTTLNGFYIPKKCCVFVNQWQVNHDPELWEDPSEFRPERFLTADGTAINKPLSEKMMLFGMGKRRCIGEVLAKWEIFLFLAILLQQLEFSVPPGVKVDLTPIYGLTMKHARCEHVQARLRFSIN
Method in brief: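 Signal from luciferin formed by CYP1A2 from a proluciferin substrate is read as luminescence, expressed in relative luminescence units. Compounds sit with enzyme 10 min, NADPH-driven reaction runs 1 h, all at room temperature.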

CCCCCCCCCCCCOS(=O)(=O)O
Potency [1]: inactive | Potency [2]: inactive | Potency [3]: inactive | Potency [4]: inactive | outcome [5]: inactive | Potency [6]: inactive | Potency [7]: inactive | Potency [8]: inactive | Potency [9]: inactive | Potency [10]: 78.5 µM (active) and inactive | Potency [11]: 78.5 µM (active) and 71 µM (active) and inactive | Potency [12]: inactive | Potency [13]: inactive

CNC
Potency [1]: inactive | Potency [2]: inactive | Potency [3]: inactive | Potency [4]: inactive | Potency [6]: inactive | Potency [7]: inactive | Potency [8]: inactive | Potency [9]: inactive | Potency [10]: inactive | Potency [11]: inactive | Potency [12]: inactive | Potency [13]: inactive

CCNc1nc(Cl)nc(NCC)n1
Potency [1]: inactive | Potency [2]: inactive | Potency [3]: inactive | Potency [4]: inactive | max activation [14]: -2% (inactive) | outcome [5]: inactive | Potency [6]: 31.9 µM (active) and inactive | Potency [7]: inactive | Potency [8]: inactive | Potency [9]: inactive | Potency [10]: inactive | Potency [11]: inactive | Potency [15]: 11.3 µM (active) and 12.6 µM (active) | Potency [12]: inactive | Potency [13]: inactive

CCCC[N+]1(C)CCCCC1
Potency [1]: inactive | Potency [2]: inactive | Potency [3]: inactive | Potency [4]: inactive | Potency [6]: inactive | Potency [7]: inactive | Potency [8]: inactive | Potency [9]: inactive | Potency [10]: inactive | Potency [11]: inactive | Potency [12]: inactive | Potency [13]: inactive

O=C(O)C(Cl)Cl
Potency [1]: inactive | Potency [2]: inactive | Potency [3]: inactive | Potency [4]: inactive | max activation [14]: -1.74% (inactive) | outcome [5]: inactive | Potency [6]: inactive | Potency [7]: inactive | Potency [8]: inactive | Potency [9]: 29.1 µM (active) and inactive | Potency [10]: inactive | Potency [11]: inactive | Potency [12]: inactive | Potency [13]: inactive

CCOP(=S)(OCC)Oc1ccc2c(C)c(Cl)c(=O)oc2c1
Potency [1]: inactive | Potency [2]: inactive | Potency [3]: inactive | Potency [4]: 27.6 µM (active) and 19.3 µM (active) and 23.7 µM (active) | max activation [14]: 9.05% (inactive) | outcome [5]: inactive | Potency [6]: 22.7 µM (active) and 12.6 µM (active) and inactive | Potency [7]: 12.8 µM (active) and 25.2 µM (active) and inactive | Potency [8]: 1.8 µM (active) and 633 nM (active) and inactive | Potency [9]: 5.08 µM (active) and 15.9 µM (active) | Potency [10]: 321 nM (active) and 50.2 nM (active) and 3.89 µM (active) | Potency [11]: 286 nM (active) and 63.3 nM (active) and 8.71 µM (active) | Potency [12]: 22.1 µM (active) and inactive

CCn1cc[n+](C)c1C
Potency [1]: inactive | Potency [2]: inactive | Potency [3]: inactive | Potency [4]: inactive | Potency [6]: inactive | Potency [7]: inactive | Potency [8]: inactive | Potency [9]: inactive | Potency [10]: inactive | Potency [11]: inactive | Potency [12]: inactive | Potency [13]: inactive

CN(C)[C@@H]1C(=O)C(C(N)=O)=C(O)[C@@]2(O)C(=O)C3=C(O)c4c(O)cccc4[C@@](C)(O)[C@H]3[C@H](O)[C@@H]12
Potency [1]: inactive | Potency [2]: inactive | Potency [3]: inactive | Potency [4]: inactive | max activation [14]: -4.55% (inactive) and -1.55% (inactive) | outcome [5]: inactive | Potency [9]: inactive | Potency [10]: inactive | Potency [11]: 61.8 µM (active) and 39.6 µM (active) | Potency [12]: inactive | Potency [13]: inactive

C1CCC(NC2CCCCC2)CC1
Potency [1]: inactive | Potency [2]: inactive | Potency [3]: inactive | Potency [4]: inactive | max activation [14]: -0.555% (inactive) | outcome [5]: inactive | Potency [6]: inactive | Potency [7]: inactive | Potency [8]: inactive | Potency [9]: 1.47 µM (active) and 252 nM (active) and 246 nM (active) | Potency [11]: inactive | Potency [15]: inactive | Potency [12]: inactive | Potency [13]: inactive

C[N+](C)(C)Cc1ccccc1
Potency [1]: inactive | Potency [2]: inactive | Potency [3]: inactive | Potency [4]: inactive | Potency [6]: inactive | Potency [7]: inactive | Potency [8]: inactive | Potency [9]: 7.93 µM (active) and inactive and 20 µM (active) | Potency [10]: 31.6 µM (active) and inactive | Potency [11]: 79.6 µM (active) and inactive | Potency [15]: inactive | Potency [12]: inactive | Potency [13]: inactive

Cc1cc(-c2ccc(N)c(C)c2)ccc1N
Potency [1]: inactive | Potency [2]: inactive | Potency [3]: inactive | Potency [4]: 53.7 µM (active) and 61.8 µM (active) | Potency [6]: inactive | Potency [7]: inactive | Potency [8]: inactive | Potency [9]: 3.21 µM (active) [middle of 4 runs] | Potency [10]: 6.4 µM (active) [middle of 4 runs] | Potency [11]: 15.9 µM (active) [middle of 4 runs] | Potency [15]: 509 nM (active) [middle of 4 runs] | Potency [12]: inactive

Oc1ccccc1-c1ccccc1
Potency [1]: inactive | Potency [2]: inactive | Potency [3]: inactive | Potency [4]: inactive and 31.4 µM (active) | max activation [14]: -1.27% (inactive) | outcome [5]: inactive | Potency [6]: inactive | Potency [7]: inactive | Potency [8]: inactive | Potency [9]: 39.9 µM (active) | Potency [10]: 39.9 µM (active) and 31.7 µM (active) and 23 µM (active) | Potency [11]: 71 µM (active) and 35.6 µM (active) and 25.8 µM (active) | Potency [12]: inactive | Potency [13]: inactive
